Tau fibril ThT: inhibitors of human tau fibril formation, thioflavin T binding; P10636; recombinant tau K18 P301L, heparin-induced fibrillization, ThT fluorescence; Potency, µM (titrated, usually from 57.4 µM), usual class: inhibitors; 270,000 compounds, 2.1% hits; AID 1460; note: nearly all actives have a fitted effect of over 55% in size
Target sequence (P10636 561-689 P618L limits assumed): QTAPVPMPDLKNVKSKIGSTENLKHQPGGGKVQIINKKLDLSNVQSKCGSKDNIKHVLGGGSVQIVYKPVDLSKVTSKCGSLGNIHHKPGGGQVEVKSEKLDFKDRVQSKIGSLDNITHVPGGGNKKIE
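Heparin-induced fibrillization of the P301L-mutant K18 repeat-domain fragment of human tau was followed by ThT binding in quantitative high-throughput format.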
Tau fluor counter: counter-screen for tau fibril formation inhibitors; Potency, µM (series often up to 57.7 µM); tau K18 P301L Alexa594 fluorescence, heparin fibrillization; 280,000 compounds, 0.93% hits; note: nearly all actives have a fitted effect of over 55% in size
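Human K18 P301L tau (15 uM unlabeled plus 0.24 uM Alexa 594-labeled, final) in 100 mM sodium acetate pH 7 was mixed with compound and 20 uM heparin and incubated 6 hr at 37 C.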
HTT aggregate: inhibitors of mutant huntingtin aggregate formation in PC12 cells; 220,000 compounds, 1.1% hits; PC12 HttQ103-GFP aggregates, Acumen cytometry, 40 h; Potency, µM (doses to about 46.1 µM), actives largely listed as inhibitors; note: nearly all actives have a fitted effect of over 60% in size
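PC12 cells with ecdysone-inducible HTT exon1 Q103-GFP, induced by 100 nM tebufenozide, given compounds in a concentration series. GFP aggregates (1–25 um, 6 SD above background) counted in lysates by laser-scanning cytometry, 488 nm excitation.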
HTT ATP protect: cytoprotection in Huntington HTT-Q103 PC12 cell model. Potency, µM (top dose mostly 56.4 µM), most hits filed as activators. 230,000 compounds, 0.14% hits. AID 1471. PC12 HTT-Q103 induced, cytoprotection, ATP luminescence, 40 h; note: nearly all actives have a fitted effect of over 45% in size
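Readout: ATPlite luminescence (ATP level). Model: stable PC12, inducible Htt exon1 Q103-GFP. Inducer: tebufenozide, 100 nM final. Compounds: dose series. No G418 in medium.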
Tau FP inhib: tau fibrillization inhibition (FP). Potency, µM (doses to about 57.7 µM), usual class: inhibitors. 280,000 compounds, 0.39% hits. AID 1468. K18 P301L tau heparin fibrillization, Alexa594 FP, 6 h. P10636; note: nearly all actives have a fitted effect of over 55% in size
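Heparin (20 uM) drove fibril formation of recombinant tau K18 P301L, 15 uM unlabeled with 0.24 uM Alexa 594 label, for 6 hr at 37 C in 100 mM sodium acetate pH 7. Fluorescence polarization (555/632 nm) read 1 hr after 30 uM ThT.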
Of the large screens only hits and unclear results are named; the others gave an inactive call; [ ] = dose if it differs, or a comment. Most compounds without a hit are left out; they make up all but 3.7% or so of the library. Calls come from the whole dose curve; as a rule, active = well fitted curve in the direction sought with a large enough effect; inconclusive = small, poorly fitted or top-dose-only effect, or another doubt; inactive = no such curve, though single readings can be large; an effect the other way counts as inactive or inconclusive.

C=CCn1c(C)cc(-c2csc(N)n2)c1C	Tau fibril ThT 16µM, Tau fluor counter inconclusive, Tau FP inhib inconclusive
c1cn(-c2cc(-c3ccc4c(c3)OCO4)ncn2)cn1	none (no result: Tau fibril ThT, Tau fluor counter, HTT aggregate, Tau FP inhib)
COc1ccc(OC)c(/C=N/NC(=O)c2cc3c(OC)cc(OC)cc3[nH]2)c1	Tau fibril ThT 5µM, Tau fluor counter 8.9µM[quencher], Tau FP inhib inconclusive
Cc1cc(/C=N/n2cnnc2)c(C)n1-c1ccccc1	none
Nc1ncnc2c([C@@H]3O[C@@H](CO)[C@H](O)[C@@H]3O)nsc12	none (no result: Tau fibril ThT, Tau fluor counter, HTT aggregate, Tau FP inhib)
C=C1C(=O)OC2CC1C(OC(C)=O)CC(C)=CCCC(C)=CCC[C@@]2(C)O (stereo partly specified)	Tau fibril ThT inconclusive (no result: HTT aggregate, HTT ATP protect)
CCCCN1C(=O)/C(=C/C=C2\Oc3ccccc3N2CC)SC1=S	Tau fibril ThT inconclusive, HTT aggregate inconclusive
CC(=O)n1cc(N(C(=O)CCl)c2ccc([N+](=O)[O-])cc2)c2ccccc21	Tau fibril ThT 28µM, Tau fluor counter inconclusive
COc1cccc(/C=N/NC(=O)c2cc3c(OC)cccc3[nH]2)c1OC	Tau fibril ThT inconclusive, Tau fluor counter inconclusive, Tau FP inhib inconclusive
O=C(O)Cn1cccc1C(=O)c1ccccc1	Tau fibril ThT 8.9µM, Tau fluor counter inconclusive
O=c1c(-c2ccc(F)cc2)nc2cnc(N3CCNCC3)nc2n1Cc1ccc(F)cc1	none (no result: Tau fibril ThT, Tau fluor counter, HTT aggregate, Tau FP inhib)
COc1ccc(-c2nc3c(c4c2C[C@H](c2ccccc2)OC4)CN(C(=O)Cc2cccs2)CC3)c(C)c1	none (no result: HTT aggregate)
COc1ccc(N2CCN(C(=O)CSc3nnc4n3C(C)(C)Cc3ccccc3-4)CC2)cc1	HTT aggregate inconclusive
Cc1ccc(C)c(Cn2nnc(C(=O)NCc3ccccc3)c2N)c1	none (no result: HTT aggregate, HTT ATP protect)
CCC(C)NS(=O)(=O)c1ccc(S(=O)(=O)Nc2cc3c(cc2C(C)=O)OCO3)cc1 (stereo unspecified)	HTT aggregate 13µM, HTT ATP protect inconclusive
O=C(Oc1c(Cl)cc(Cl)c2cccnc12)c1cccs1	Tau fibril ThT inconclusive, HTT aggregate 10µM
COc1ccc(OC)c(S(=O)(=O)N2CCC(n3c(C)nc4cccnc43)CC2)c1	none (no result: HTT aggregate, HTT ATP protect)
CCOc1ccc(-c2cnc(NCc3ccc(OC)cc3OC)n2C)cc1	none (no result: HTT aggregate, HTT ATP protect)
Cc1cc(/C=N/n2cnnc2)c(C)n1-c1ccc(OCc2ccc(F)cc2)cc1	Tau fibril ThT inconclusive, HTT aggregate 7.1µM
C[C@@H]1C(c2cccc(Cl)c2)=NN(c2ccc(Br)cc2)[C@H]1C(=O)N1CCOC1=O	Tau fibril ThT inconclusive, Tau fluor counter 14µM[quencher] (no result: HTT aggregate)
COc1ccc(C(=O)COC(=O)CNS(=O)(=O)c2ccc(C)cc2)cc1	HTT aggregate 25.1µM
CC(/C=C/c1ccco1)=N\NC(=O)c1cccnc1	Tau fibril ThT 28.2µM, Tau FP inhib inconclusive
Cc1[nH]c(=O)c(C#N)cc1-c1ccc2nccn2c1	none
O=C(O)CCCC(=O)N1N=C(c2c(-c3ccccc3)c3cc(Cl)ccc3[nH]c2=O)CC1c1cccs1 (stereo unspecified)	none
O=C(O)c1ccccc1Nc1ccc([N+](=O)[O-])cc1C(=O)O	none (no result: Tau fibril ThT)
CC1=C(C#N)c2nc(N)c(C#N)c(C)c2/C1=C\c1ccccc1	none (no result: Tau fibril ThT, Tau fluor counter, HTT aggregate, Tau FP inhib)
COc1ccc(N=C2S/C(=C\c3ccc(OC(C)C(=O)O)c(OC)c3)C(=O)N2CCc2c[nH]c3ccccc23)cc1 (stereo unspecified)	Tau fibril ThT 28µM, Tau fluor counter inconclusive
CC(=O)c1c(N2CCN(c3cccc(Cl)c3)CC2)nc(=S)n(-c2ccccc2)c1C	none
Cc1ccc(C(=O)Nc2sc3c(c2C(=O)NCc2ccco2)CCCC3)cc1	none
O=C(Nc1ccc(OC(F)(F)F)cc1)C1CCN(S(=O)(=O)c2ccc3[nH]c(=O)ccc3c2)CC1	none (no result: HTT aggregate, HTT ATP protect)
CC(C)(CCc1nc2ccccc2[nH]1)C(=O)O	none (no result: Tau fibril ThT, Tau fluor counter, HTT aggregate, Tau FP inhib)
Cc1ccc2nc(-c3ccc(NC(=S)NC(=O)C(C)C)cc3)sc2c1	Tau fibril ThT inconclusive
Cc1nc2sc(C(N)=O)c(N)c2c(C)c1CC(=O)c1ccccc1	HTT aggregate 3.55µM
N#C/C(=N\Nc1cccc(C(F)(F)F)c1)C(=O)c1csc(-c2cccnc2)n1	Tau fibril ThT 4.5µM

Screens deposited in PubChem by National Center for Advancing Translational Sciences (NCATS).
